Source: PubChem BioAssay
An excerpt weighted towards active compounds, which were near 1.8% of everything screened.
p53ts 39C kill = p53ts cell cytotoxicity, nonpermissive temperature; 130,000 tested, 1.5% active; Potency, µM (titrated, usually from 46.1 µM), hits mostly cytotoxic; H1299-p53A138V viability at 39C, ATP luminescence, 24 h; AID 902; note: nearly all actives have a fitted effect of over 55% in size
p53ts 32C tox = kills p53ts cells at the permissive temperature | H1299-p53A138V at 32C, ATP luminescence viability, 24 h | Potency, µM (top dose mostly 46.1 µM), actives largely listed as cytotoxic | 130,000 tested, 0.93% active | AID 924; note: nearly all actives have a fitted effect of over 55% in size
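Cells: H1299 p53ts (A138V), 600/well, pre-incubated 16–30 h at 37C. Cpd up to 46 uM, 24 h, 32C. Readout: ATPlite luminescence, 20 min RT. Normalization: DMSO vs tamoxifen 100 uM. AC50 by Hill equation.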
Peg3 imprint = genomic imprint erasure induction; AID 1948; 110,000 tested, 0.02% active; mouse ES Peg3-LacZ reporter, beta-gal luminescence, 40 h; Potency, µM (top dose mostly 60.7 µM), actives largely listed as activators
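Each well holds 300 Peg3LacZ-Neo (maternal) female ES cells incubated 40 h at 37C, 5% CO2. LacZ is measured by BetaGlo luminescence, with AC50 and maximum efficacy derived from dose-response curves.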
A number is an active result; 0 = inactive; ? = inconclusive; - = no result given; [ ] = remark or other dose. Calls come from the whole dose curve; as a rule, active = well fitted curve in the direction sought with a large enough effect; inconclusive = small, poorly fitted or top-dose-only effect, or another doubt; inactive = no such curve, though single readings can be large; an effect the other way counts as inactive or inconclusive.

SMILES | p53ts 39C kill | p53ts 32C tox | Peg3 imprint
O=C(NCc1ccccc1)c1ccc(NC(=O)c2nsc3ccccc23)cc1 | 0 | 0 | 0[10.9 µM]
Cc1noc(C)c1-c1ccc2ncnc(N(C)C)c2c1 | 0 | 0 | ?
CCN1c2ccccc2NC2C1C(C(C)=O)C(=O)N2c1ccc(Cl)cc1 (stereo not drawn) | 20µM | ? | 0
CC1CCc2nc(NC(=O)c3ccco3)sc2C1 (stereo not drawn) | 2.5µM | 2.5µM | 0
N#CC1=C(N)SC(N)=C(C#N)C1c1ccnc2ccccc12 | 0 | 0 | 0
O=C(NC1CCCC1)c1ccc(CSc2nc3cccnc3n2Cc2cccc(F)c2)cc1 | - | 0 | -
Cc1cc(C)cc(NC(=O)Cn2c(=O)n(CC(=O)NCCc3ccccc3)c(=O)c3ccccc32)c1 | 20µM | ? | 0[10.9 µM]
CC1=C(c2ccc(C(C)C)cc2)S(=O)(=O)N=C1N1CCC(C(=O)Nc2ccc(C)cc2)CC1 | 12.6µM | ? | 0[10.9 µM]
CCOc1ccc(N2C(=O)CC(SCCN)C2=O)cc1 (stereo not drawn) | 13µM | 13µM | -
COc1ccc(C(=O)N2CCC[C@@]3(CCN(c4ncccn4)C3)C2)cc1 | 0 | 0 | -
O=C(N/N=C/c1ccccc1O)c1cc(-c2ccccc2)n[nH]1 | 15.8µM | 0 | -
Cc1cc(C)cc(OCC(=O)Nc2ccc(Cl)c(-c3nc4ncccc4o3)c2)c1 | 0 | 0 | 0[10.9 µM]
CCOC(=O)CSc1nc2c(c(=O)n1-c1ccc(OCC)cc1)SCC2 | 0 | 0 | 0
CC1Cc2nc(SCC(=O)Nc3ccc4c(c3)OCCO4)n(C)c(=O)c2S1 (stereo not drawn) | 0 | 0 | 0
COc1ccccc1O | 0 | ? | 0
CCc1ccc(OCc2nc(-c3ccccn3)no2)c(Br)c1 | 10µM | 15.8µM | 0
Cc1cc(OCCCSc2nc(-c3ccc(C(C)(C)C)cc3)nc3cc(=O)[nH]n23)ccc1Cl | 15.8µM | 0 | 0[10.9 µM]
Cc1ccc(O)c(N=CC2=C(O)c3ccccc3C2=O)c1 | ? | ? | 0
CN1C(C(=O)NC(C)(C)C)=CC(c2ccc3c(c2)OCO3)=NS1(=O)=O | 0 | 0 | 0[10.9 µM]
COc1ccc(Cl)cc1NC(=O)C(C)n1nnc2sc3c(c2c1=O)CCCC3 (stereo not drawn) | 0 | 0 | 0[10.9 µM]
Cc1ccc(Sc2ccc(N3CCC(C(=O)Nc4cc(C)cc(C)c4)CC3)nn2)cc1 | 12.6µM | ? | 0[10.9 µM]
Cc1ccc(NC(=O)Cn2ncn3c(cc4ccccc43)c2=O)cc1F | 0 | 0 | 0[10.9 µM]
COc1ccc(CCNC(=O)CCCn2c(=O)c3ccccc3n(CC(=O)Nc3cc(Cl)ccc3C)c2=O)cc1OC | 13µM | ? | 0[10.9 µM]
COc1ccc(-c2onc(C)c2C)cc1S(=O)(=O)Nc1cccc(C#N)c1 | 0 | 0 | 0[10.9 µM]
Nc1cc(C2CCCC2)nn1-c1ccccc1 | ? | 13µM | 0
SMILES | p53ts 39C kill | p53ts 32C tox | Peg3 imprint
CC(C)OCCCNC(=O)CSc1c2c(nc3ccc(Cl)cc13)CCCC2 | ? | 13µM | 0[10.9 µM]
N#C/C(=C/c1ccc(N2CCOCC2)o1)c1nc2ccccc2[nH]1 | ? | 16µM | -
CCSc1ncc(Cl)c(C(=O)Nc2ccccc2)n1 | 0 | - | -
CCOc1ccc(S(=O)(=O)N2CCN(c3cccc(C(F)(F)F)c3)CC2)cc1OCC | 0 | 0 | 0[10.9 µM]
Cc1nnc(SCC(=O)NCc2ccccc2F)c2nn(-c3ccc(Cl)cc3)c(C)c12 | 0 | 0 | 0[10.9 µM]
COc1ccccc1CNc1ncnc2c1nc1n2CCCC1 | 0 | 0 | 0[10.9 µM]
CN(Cc1ccccc1)S(=O)(=O)c1ccc(-c2cnc(C3CC3)o2)cc1 | 0 | 0 | 0[10.9 µM]
Cc1[nH]n(-c2ccccc2)c(=O)c1/C=N/c1ccccn1 | ? | ? | 0
COc1ccc2noc3c2c1C(=O)c1ccccc1-3 | 0 | 12.6µM | 0
COc1ccccc1CNc1ncnc2ccc(-c3ccccc3C#N)cc12 | 0 | 0 | 0
COc1ccccc1N1CCN(Cc2cc(COC(C)C)c3cccnc3c2O)CC1 | 2.51µM | ? | 0[10.9 µM]
Cc1oc(-c2ccc(Cl)cc2)nc1CSc1nnc(C)n2c1cc1sccc12 | 0 | 0 | ?
CCC(C)NC(=O)c1ccc2c(c1)nc1n2CCCCC1 (stereo not drawn) | ? | ? | 0[10.9 µM]
CC1=C(c2ccc(F)cc2)S(=O)(=O)N=C1N1CCC(C(=O)NCCc2ccccc2)CC1 | 0 | 0 | 0[10.9 µM]
COc1ccc(CCNc2oc(COc3cccc(C)c3)nc2C#N)cc1OC | 0 | 0 | 0[10.9 µM]
CCOc1cccc(-c2nc3cc(C)ccc3o2)c1 | ? | 15.8µM | 0
CC1O[C@@H](O[C@H]2C(Oc3cc(O)c4c(c3)OC(c3ccc(O)cc3)CC4=O)OC(CO)C(O)C2O)C(O)C(O)C1O (stereo partly drawn) | 0 | 0 | 0
CCOc1ccc(N2C(=O)CC(Sc3nc(C)cc(C)n3)C2=O)cc1 (stereo not drawn) | 0 | 0 | 0
O=C(NCc1cccs1)c1ccc(CSc2nc3cccnc3n2Cc2ccccc2)cc1 | - | 0 | -
CC(C)(C)C(=O)Nc1ccc2nc(SCC(=O)N3CCCC3)sc2c1 | 0 | 0 | 0[10.9 µM]
